Measurements: PubChem BioAssay (Tox21)
A number with no mark means an inactive call. Results filed as inconclusive are left out. Where a call stands in place of a potency, no number is given. Activity calls are given as the source filed them. Unless noted, calls follow the shape of the dose curve; as a rule, active = well fitted curve in the direction sought with a large enough effect in the repeat runs; inconclusive = weak or mixed curves; inactive = no such curve, though single readings can be large; an effect the other way counts as inactive or inconclusive.

Tests used:
[1] = qHTS assay to identify small molecule agonists of the androgen receptor (AR) signaling pathway in the presence of an antagonist - cell viability counter screen (AID 1259379);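 also: MDA-kb2 human breast cancer cells carrying an MMTV luciferase reporter; series mostly up to about 92 µM; nearly all actives have a fitted effect of over 25% in size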
In short: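 A CellTiter-Fluor read-out measured viability of MDA-kb2 reporter cells (MMTV promoter with AR and GR response elements). Treatment: nilutamide 3.0uM final with compounds at 15 concentrations, 16 hr, 37C, 0% CO2.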

[2] = qHTS assay to identify small molecule agonists of the estrogen receptor beta (ER-beta) signaling pathway - cell viability counter screen (AID 1259380); also: nearly all actives have a fitted effect of over 30% in size
In short: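 Cells used were ER-beta-UAS-bla HEK293T in medium with 2% charcoal-stripped FBS. They were treated for 16 hr at 37C. Viability came from CellTiter-Glo luminescence.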

[3] = qHTS assay to identify small molecule antagonists of the estrogen receptor beta (ER-beta) signaling pathway - cell viability counter screen (AID 1259382); also: series mostly up to about 92 µM; nearly all actives have a fitted effect of over 55% in size
In short: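 Agonist-stimulated (1nM E2) ER-beta-UAS-bla HEK293T cells are incubated with library compounds for 16 hr at 37C. Cell viability is then assessed in the reporter-assay wells by adding CellTiter-Glo and reading luminescence after 30 min.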

[4] = qHTS assay to identify small molecule agonists or antagonists of the thyroid stimulating hormone receptor (TSHR) signaling pathway - wild type cell line counter screen (AID 1259384; calls by dose curve)
In short: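 Wild-type HEK293 cells were plated 18 h at 37 C/5% CO2, pin-dosed with compound plus Ro20-1724 medium, held 30 min at room temperature, then given cAMP-d2 and anti-cAMP-cryptate; fluorescence was read after 1 h. Fifteen concentrations, triplicate.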

[5] = molecular target: Thyrotropin receptor (Homo sapiens) (UniProt P16473); assay: qHTS assay to identify small molecule antagonists of the thyroid stimulating hormone receptor (TSHR) signaling pathway (AID 1259385; calls by dose curve; also: nearly all actives have a fitted effect of over 20% in size)
Chain of Thyrotropin receptor (Homo sapiens) (P16473 whole entry, looked up): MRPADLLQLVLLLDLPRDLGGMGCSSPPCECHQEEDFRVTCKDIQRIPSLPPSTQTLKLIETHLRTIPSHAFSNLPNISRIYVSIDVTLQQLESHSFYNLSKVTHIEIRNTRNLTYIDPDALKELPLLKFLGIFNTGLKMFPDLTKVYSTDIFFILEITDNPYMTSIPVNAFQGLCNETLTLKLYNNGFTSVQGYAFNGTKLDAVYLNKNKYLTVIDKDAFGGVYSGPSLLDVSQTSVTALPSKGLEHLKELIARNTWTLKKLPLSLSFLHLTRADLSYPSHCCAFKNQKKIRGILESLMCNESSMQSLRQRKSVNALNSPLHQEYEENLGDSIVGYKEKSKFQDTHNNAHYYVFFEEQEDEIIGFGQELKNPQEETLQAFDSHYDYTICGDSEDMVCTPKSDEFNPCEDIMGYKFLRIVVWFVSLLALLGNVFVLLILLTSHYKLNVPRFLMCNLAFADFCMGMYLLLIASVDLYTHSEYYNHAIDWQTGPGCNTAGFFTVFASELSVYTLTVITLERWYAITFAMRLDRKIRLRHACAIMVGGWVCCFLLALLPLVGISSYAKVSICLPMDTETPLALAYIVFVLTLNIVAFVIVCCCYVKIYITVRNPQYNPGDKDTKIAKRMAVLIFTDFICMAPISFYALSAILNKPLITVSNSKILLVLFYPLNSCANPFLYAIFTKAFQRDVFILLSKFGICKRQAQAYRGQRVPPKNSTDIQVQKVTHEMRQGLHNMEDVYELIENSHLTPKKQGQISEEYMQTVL
In short: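 TSHR-HEK293 cells were plated and held 18 h at 37C/5% CO2, then given compound plus Ro20-1724 and stimulated with TSH at 1.5 ng/mL final. After 30 min at room temperature, cAMP was detected with cAMP-d2/anti-cAMP-cryptate (1 h) by fluorescence.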

[6] = qHTS assay to identify small molecule agonists of the estrogen receptor alpha (ER-alpha) signaling pathway in the presence of an antagonist - cell viability counter screen (AID 1259386);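 also: cells exposed to compounds for 22 h at 37 °C before the viability read; nearly all actives have a fitted effect of over 30% in size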; also: potency is read from the fitted curve at half-maximal effect; as to activity change, negative = cytotoxicity: series mostly up to about 92 µM
In short: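 ICI-182,780 at 10.0nM final accompanies the compound titration (15 concentrations, 22hr, 37C) on VM7Luc4E2 cells. The CellTiter-Fluor fluorescence readout runs in the same wells as the luciferase assay.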

[7] = molecular target: Progesterone receptor (Homo sapiens) (UniProt P06401); assay: qHTS assay to identify small molecule agonists of the progesterone receptor (PR) signaling pathway (AID 1346784; calls by dose curve; also: nearly all actives have a fitted effect of over 30% in size)
Chain of Progesterone receptor (Homo sapiens) (P06401 whole entry, looked up): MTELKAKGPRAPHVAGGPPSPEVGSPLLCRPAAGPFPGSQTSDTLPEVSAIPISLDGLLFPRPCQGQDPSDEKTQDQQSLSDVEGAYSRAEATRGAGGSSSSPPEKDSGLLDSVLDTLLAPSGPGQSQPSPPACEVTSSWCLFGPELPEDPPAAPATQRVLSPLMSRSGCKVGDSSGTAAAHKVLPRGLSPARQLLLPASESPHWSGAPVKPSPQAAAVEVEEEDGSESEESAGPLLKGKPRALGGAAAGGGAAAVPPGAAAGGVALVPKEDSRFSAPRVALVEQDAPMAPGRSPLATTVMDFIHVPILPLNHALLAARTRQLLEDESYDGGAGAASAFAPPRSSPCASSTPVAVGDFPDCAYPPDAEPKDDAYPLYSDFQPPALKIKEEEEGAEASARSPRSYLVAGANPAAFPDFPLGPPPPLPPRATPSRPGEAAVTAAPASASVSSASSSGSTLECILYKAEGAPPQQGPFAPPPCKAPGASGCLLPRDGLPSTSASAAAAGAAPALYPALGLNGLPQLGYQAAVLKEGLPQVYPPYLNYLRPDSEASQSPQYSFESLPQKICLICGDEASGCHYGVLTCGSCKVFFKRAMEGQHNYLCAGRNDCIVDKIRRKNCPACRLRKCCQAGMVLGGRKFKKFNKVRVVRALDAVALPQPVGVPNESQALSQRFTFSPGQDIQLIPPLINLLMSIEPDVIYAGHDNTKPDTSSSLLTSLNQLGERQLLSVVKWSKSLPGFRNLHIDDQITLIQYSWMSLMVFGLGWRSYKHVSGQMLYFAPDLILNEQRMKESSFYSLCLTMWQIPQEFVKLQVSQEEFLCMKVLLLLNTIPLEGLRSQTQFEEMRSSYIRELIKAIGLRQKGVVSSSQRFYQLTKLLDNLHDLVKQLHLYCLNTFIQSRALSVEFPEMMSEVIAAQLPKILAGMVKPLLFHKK
In short: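 HEK 293T PR-UAS-bla reporter cells, 2% charcoal-stripped FBS; 6 hr settle at 37C/5% CO2, compound (DMSO) 16 hr, LiveBLAzer B/G FRET substrate 2 hr RT, fluorescence intensity read.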

[8] = qHTS assay to identify small molecule antagonists of the progesterone receptor (PR) signaling pathway - cell viability counter screen (AID 1346798); also: series mostly up to about 92 µM; nearly all actives have a fitted effect of over 50% in size
In short: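 Luminescence readout (CellTiter-Glo, 30 min, RT) of viability in PR-UAS-bla HEK293T cells exposed to compound and R5020 agonist for 16 hr at 37C, 5% CO2; run in the same wells as the beta-lactamase reporter read.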

[9] = qHTS assay to identify small molecule agonists of the progesterone receptor (PR) signaling pathway - cell viability counter screen (AID 1346799; calls by dose curve; also: nearly all actives have a fitted effect of over 45% in size)
In short: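 HEK293T PR-UAS-bla, 3,000 cells/well, 2% charcoal-stripped FBS; 6 h settle, compound 16 h at 37C/5% CO2; LiveBLAzer 2 h RT, then CellTiter-Glo 30 min RT, luminescence read.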

[10] = qHTS assay to identify small molecule antagonists of the TGF-beta/Smad signaling pathway - cell viability counter screen (AID 1346824); also: nearly all actives have a fitted effect of over 50% in size
In short: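 SBE-bla HEK 293T cells were plated overnight at 37 C, then given compounds in DMSO plus TGF-beta1 (added as 0.25 ng/mL solution) for 5 hr. After the bla read, CellTiter-Glo was added to the same wells and luminescence read after 30 min at room temperature.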

[11] = qHTS assay to identify small molecule agonists of the TGF-beta/Smad signaling pathway - cell viability counter screen (AID 1346829); also: top concentration of the series differs between compounds; nearly all actives have a fitted effect of over 45% in size
In short: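 CellTiter-Glo luminescence readout; SBE-bla HEK 293T cells, overnight plating, compound 5 hr at 37 C/5% CO2, then bla substrate 2 hr RT, then CellTiter-Glo 30 min RT.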

[12] = qHTS assay to identify small molecule agonists of the TGF-beta/Smad signaling pathway (AID 1346859; active = well fitted activation curve with a large enough effect in the signal ratio in the repeat runs, not every such curve was filed as active; the % refers to the signal ratio; also: series mostly up to about 77 µM)
In short: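 Read-out: fluorescence at 460 and 530 nm (405 nm excitation) after a 2 hr room-temperature incubation with beta-lactamase FRET substrate. SBE-bla HEK 293T cells had been treated with test compounds for 5 hr at 37 C.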

[13] = molecular target: Thyrotropin-releasing hormone receptor (Homo sapiens) (UniProt P34981); assay: qHTS assay to identify small molecule antagonists of the thyrotropin-releasing hormone receptor (TRHR) signaling pathway (AID 1346877; active = well fitted inhibition curve with a large enough effect in the repeat runs, not every such curve was filed as active; also: series mostly up to about 51 µM)
Chain of Thyrotropin-releasing hormone receptor (Homo sapiens) (P34981 whole entry, looked up): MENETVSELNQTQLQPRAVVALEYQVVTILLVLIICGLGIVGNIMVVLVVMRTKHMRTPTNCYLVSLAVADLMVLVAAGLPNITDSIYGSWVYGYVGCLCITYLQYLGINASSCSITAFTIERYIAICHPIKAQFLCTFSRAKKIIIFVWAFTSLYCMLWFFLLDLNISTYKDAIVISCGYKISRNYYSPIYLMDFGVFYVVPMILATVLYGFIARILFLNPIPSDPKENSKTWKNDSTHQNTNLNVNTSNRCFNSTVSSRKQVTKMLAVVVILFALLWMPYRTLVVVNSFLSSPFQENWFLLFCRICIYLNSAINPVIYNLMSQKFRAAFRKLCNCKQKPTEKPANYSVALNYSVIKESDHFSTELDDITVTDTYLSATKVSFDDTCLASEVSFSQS
In short: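 Screening used HEK293 cells engineered with TRHR, with a brief 5 min room-temperature compound exposure preceding addition of TRH to 1 nM. The read-out was kinetic calcium-dye fluorescence, concentration-response from 15 doses in triplicate.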

[14] = molecular target: Thyrotropin-releasing hormone receptor (Homo sapiens) (UniProt P34981); assay: qHTS assay to identify small molecule agonists of the thyrotropin-releasing hormone receptor (TRHR) signaling pathway (AID 1346891; calls by dose curve;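 also: HEK293 cells expressing TRHR with calcium dye readout; series mostly up to about 58 µM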)
In short: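 HEK293/TRHR cells, 1500 per well, 18 h 37 °C; Ca dye 2 h 37 °C; pin-tool compound addition (agonist mode); kinetic fluorescence 3 min, 1 s reads; 15 concentrations, triplicate.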

[15] = molecular target: Estrogen receptor beta (Homo sapiens) (UniProt Q92731); assay: qHTS assay to identify small molecule agonists of the estrogen receptor beta (ER-beta) signaling pathway (AID 1259377; active = well fitted activation curve with a large enough effect in the signal ratio in the repeat runs, not every such curve was filed as active; the % refers to the signal ratio; also: potency is read from the fitted curve at half-maximal effect)
Chain of Estrogen receptor beta (Homo sapiens) (Q92731 whole entry, looked up): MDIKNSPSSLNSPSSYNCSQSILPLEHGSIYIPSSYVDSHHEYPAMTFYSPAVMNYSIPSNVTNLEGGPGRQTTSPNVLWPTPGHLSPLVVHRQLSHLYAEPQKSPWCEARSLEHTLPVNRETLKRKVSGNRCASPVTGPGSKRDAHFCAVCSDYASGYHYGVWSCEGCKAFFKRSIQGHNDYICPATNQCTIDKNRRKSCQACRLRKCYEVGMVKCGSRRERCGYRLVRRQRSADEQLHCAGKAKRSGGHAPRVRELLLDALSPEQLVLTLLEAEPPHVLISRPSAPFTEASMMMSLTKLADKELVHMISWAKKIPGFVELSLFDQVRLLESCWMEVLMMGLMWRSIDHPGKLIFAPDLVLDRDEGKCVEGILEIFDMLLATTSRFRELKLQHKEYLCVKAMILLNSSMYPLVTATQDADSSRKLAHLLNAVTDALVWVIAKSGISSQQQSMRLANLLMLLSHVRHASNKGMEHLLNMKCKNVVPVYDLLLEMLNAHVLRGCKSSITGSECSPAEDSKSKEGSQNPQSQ
In short: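 Beta-lactamase reporter readout: fluorescence of LiveBLAzer B/G FRET substrate after 2 h at room temperature, following 16 h compound treatment of ER-beta-UAS-bla HEK293T cells at 37C in 2% charcoal-stripped FBS medium.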

[16] = molecular target: Progesterone receptor (Homo sapiens) (UniProt P06401); assay: qHTS assay to identify small molecule antagonists of the progesterone receptor (PR) signaling pathway (AID 1346795; active = well fitted inhibition curve with a large enough effect in the signal ratio in the repeat runs, not every such curve was filed as active; the % refers to the signal ratio)
In short: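 Beta-lactamase reporter, HEK293T PR-UAS-bla line; 2% charcoal-stripped FBS; 6 hr pre-incubation, 37C/5% CO2. Compound + R5020 1 nM final, 16 hr. LiveBLAzer B/G FRET substrate, 2 hr RT; fluorescence intensity read.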

[17] = molecular target: Estrogen receptor (Homo sapiens) (UniProt P03372); assay: qHTS assay to identify small molecule agonists of the estrogen receptor alpha (ER-alpha) signaling pathway in the presence of an antagonist (AID 1259383; calls by dose curve; also: top concentration of the series differs between compounds; nearly all actives have a fitted effect of over 15% in size)
Chain of Estrogen receptor (Homo sapiens) (P03372 whole entry, looked up): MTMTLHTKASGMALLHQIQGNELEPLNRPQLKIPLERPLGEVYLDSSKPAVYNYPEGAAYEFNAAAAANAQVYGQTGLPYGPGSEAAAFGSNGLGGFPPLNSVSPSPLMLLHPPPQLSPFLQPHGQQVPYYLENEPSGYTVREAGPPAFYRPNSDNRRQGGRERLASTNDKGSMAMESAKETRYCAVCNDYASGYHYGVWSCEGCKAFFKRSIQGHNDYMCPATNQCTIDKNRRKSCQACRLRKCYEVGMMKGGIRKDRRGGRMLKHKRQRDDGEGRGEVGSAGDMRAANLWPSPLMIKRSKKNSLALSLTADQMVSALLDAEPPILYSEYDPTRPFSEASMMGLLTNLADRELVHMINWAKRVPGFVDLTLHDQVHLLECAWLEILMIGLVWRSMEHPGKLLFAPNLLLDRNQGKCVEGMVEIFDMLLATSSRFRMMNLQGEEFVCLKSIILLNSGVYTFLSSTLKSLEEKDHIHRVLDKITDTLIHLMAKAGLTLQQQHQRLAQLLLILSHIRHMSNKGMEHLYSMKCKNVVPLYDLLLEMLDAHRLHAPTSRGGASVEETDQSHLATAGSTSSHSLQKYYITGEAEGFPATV
In short: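 Using VM7Luc4E2 cells seeded 24hr before treatment, antagonist ICI-182,780 (10.0nM final) was added, followed by compounds at 15 concentrations. Plates incubated 22hr; ONE-Glo luminescence quantified reporter activity.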

[18] = molecular target: Androgen receptor (Homo sapiens) (UniProt P10275); assay: qHTS assay to identify small molecule agonists of the androgen receptor (AR) signaling pathway in the presence of an antagonist (AID 1259381; calls by dose curve; also: nearly all actives have a fitted effect of over 15% in size)
Chain of Androgen receptor (Homo sapiens) (P10275 whole entry, looked up): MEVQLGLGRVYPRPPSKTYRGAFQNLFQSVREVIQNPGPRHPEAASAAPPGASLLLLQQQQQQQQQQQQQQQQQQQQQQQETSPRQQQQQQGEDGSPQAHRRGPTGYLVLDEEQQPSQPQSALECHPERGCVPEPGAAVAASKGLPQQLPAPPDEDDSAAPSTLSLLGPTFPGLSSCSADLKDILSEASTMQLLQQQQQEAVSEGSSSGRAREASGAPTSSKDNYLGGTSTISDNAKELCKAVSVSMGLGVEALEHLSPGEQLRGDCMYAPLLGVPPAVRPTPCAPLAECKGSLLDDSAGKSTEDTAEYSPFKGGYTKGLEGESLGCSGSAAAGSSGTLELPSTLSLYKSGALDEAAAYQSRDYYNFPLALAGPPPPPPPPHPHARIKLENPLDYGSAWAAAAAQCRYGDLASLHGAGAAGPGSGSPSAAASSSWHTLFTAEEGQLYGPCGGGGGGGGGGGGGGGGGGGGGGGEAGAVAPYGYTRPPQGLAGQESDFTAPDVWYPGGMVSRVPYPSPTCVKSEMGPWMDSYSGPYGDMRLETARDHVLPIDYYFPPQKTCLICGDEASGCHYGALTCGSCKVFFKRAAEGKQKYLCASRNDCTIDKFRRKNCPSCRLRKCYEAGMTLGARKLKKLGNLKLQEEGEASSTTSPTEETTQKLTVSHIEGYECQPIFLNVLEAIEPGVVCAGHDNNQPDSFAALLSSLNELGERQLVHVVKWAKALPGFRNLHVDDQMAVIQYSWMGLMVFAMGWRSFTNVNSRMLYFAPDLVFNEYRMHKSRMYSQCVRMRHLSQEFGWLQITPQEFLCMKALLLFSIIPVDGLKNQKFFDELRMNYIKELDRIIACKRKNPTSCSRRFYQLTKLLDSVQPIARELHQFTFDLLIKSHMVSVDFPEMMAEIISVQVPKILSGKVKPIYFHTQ
In short: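 Using human MDA-kb2 cells with an MMTV promoter–luciferase construct (AR and GR response elements), agonist activity is scored under 3.0uM nilutamide (final) co-treatment; 16hr incubation, 37C, luminescence readout via ONE-Glo.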

Clc1cc(Cl)c(Cl)nc1Cl
Potency [1]: inactive
Potency [2]: inactive
outcome [3]: inactive
outcome [4]: inactive
outcome [5]: inactive
Potency [6]: inactive
Potency [7]: inactive
Potency [8]: inactive
Potency [9]: inactive
outcome [10]: inactive
outcome [11]: inactive
outcome [12]: inactive
outcome [13]: inactive
Potency [14]: inactive

O=C1c2ccccc2C(=O)c2cc(O)ccc21
Potency [15]: 5.45 µM (active)
outcome [3]: inactive
outcome [4]: inactive
Potency [6]: 27.3 µM (active)
Potency [7]: inactive
Potency [16]: inactive
outcome [10]: inactive
outcome [11]: inactive
outcome [12]: inactive

CC(C)=CCC/C(C)=C/C#N
Potency [1]: inactive
outcome [3]: inactive
outcome [17]: inactive
outcome [4]: inactive
outcome [5]: inactive
Potency [6]: inactive
Potency [7]: inactive
Potency [16]: inactive
Potency [8]: inactive
Potency [9]: inactive
outcome [10]: inactive
outcome [11]: inactive
outcome [12]: inactive
outcome [13]: inactive
Potency [14]: inactive

Nc1c2c(nc3c1CCC3)CCCC2
Potency [1]: inactive
Potency [18]: inactive
outcome [3]: inactive
outcome [17]: inactive
outcome [4]: inactive
outcome [5]: inactive
Potency [6]: inactive
Potency [7]: inactive
Potency [16]: inactive
Potency [8]: inactive
Potency [9]: inactive
outcome [10]: inactive
outcome [11]: inactive
outcome [12]: inactive
outcome [13]: inactive
Potency [14]: inactive

C[N+]1(CC2COC(c3ccccc3)(c3ccccc3)O2)CCCCC1 (stereo not given)
activity change, negative = cytotoxicity [1]: 4% [at 19 µM]
activity change, negative = cytotoxicity [2]: 12% [at 19 µM]
activity change, negative = cytotoxicity [3]: 0.56% [at 19 µM]
activity change, negative = cytotoxicity [6]: 7.11% [at 19 µM]
activity change, negative = inhibition [16]: 3.69% [at 18.9 µM]
activity change, negative = cytotoxicity [9]: -1.98% [at 19 µM]
viability change, negative = cytotoxic [10]: 7.39% [at 15.8 µM]
activity change, negative = cytotoxicity [11]: -19% [at 15.8 µM]
activation [12]: 1.32% [at 15.8 µM]
activity, negative = inhibition [13]: 1.31% [at 10.5 µM]
activation [14]: 10.8% [at 11.8 µM]

Nc1ccn([C@@H]2O[C@H](CO)[C@@H](O)[C@@H]2O)c(=O)n1
Potency [2]: inactive
outcome [3]: inactive
outcome [17]: inactive
Potency [6]: inactive
Potency [7]: inactive
Potency [16]: inactive
Potency [9]: inactive
outcome [10]: inactive
outcome [12]: inactive
outcome [13]: inactive
Potency [14]: inactive

NC(N)=NCCN1CCCCCCC1
activity change, negative = cytotoxicity [1]: -1.24% [at 0.35 µM]
activity change, negative = cytotoxicity [2]: 2.58% [at 0.349 µM]
activity change, negative = cytotoxicity [3]: 9.29% [at 0.349 µM]
cAMP activity change [4]: 3.9% [at 0.349 µM]
activity change, negative = inhibition [5]: -0.745% [at 0.349 µM]
activity change, negative = cytotoxicity [6]: 3.85% [at 0.349 µM]
activation [7]: -1.69% [at 0.349 µM]
activity change, negative = inhibition [16]: 0.475% [at 0.348 µM]
activity change, negative = cytotoxicity [8]: -0.514% [at 0.348 µM]
activity change, negative = cytotoxicity [9]: 0.507% [at 0.349 µM]
viability change, negative = cytotoxic [10]: 2.08% [at 0.29 µM]
activation [12]: 0.678% [at 0.29 µM]

O=C(O)c1cc(C(=O)O)cc(C(=O)O)c1
Potency [1]: inactive
Potency [2]: inactive
outcome [3]: inactive
outcome [17]: inactive
outcome [4]: inactive
outcome [5]: inactive
Potency [6]: inactive
Potency [7]: inactive
Potency [16]: inactive
Potency [8]: inactive
Potency [9]: inactive
outcome [10]: inactive
outcome [11]: inactive
outcome [12]: inactive
outcome [13]: inactive
Potency [14]: inactive

CC(C)[C@H]1CC[C@@H](C)CC1=O
Potency [1]: inactive
Potency [2]: inactive
outcome [3]: inactive
outcome [4]: inactive
outcome [5]: inactive
Potency [6]: inactive
Potency [7]: inactive
Potency [16]: inactive
Potency [8]: inactive
outcome [11]: inactive
outcome [12]: inactive
